# Results published in the supplement of paper PMC11732987, “Enantioselective OTUD7B fragment discovery through chemoproteomics screening and high-throughput optimisation” (Communications Chemistry, 2025).
# Unmarked numbers belong to inactive results.
# Experiments:
# Test in all cases: log2 ratio of Biotin-Ahx-Ub-VS probe labelling (fragment/DMSO); higher = less target engagement (more negative = stronger competition), active = hit call of the paper (q ≤ 0.05, log2 ratio ≤ -1)
# Conditions in all cases: compound concentration: 200 uM; treatment time: 3 h
# ALG13 = molecular target: T1, ALG13 (UniProt Q9NP73)
# T1 sequence (whole entry): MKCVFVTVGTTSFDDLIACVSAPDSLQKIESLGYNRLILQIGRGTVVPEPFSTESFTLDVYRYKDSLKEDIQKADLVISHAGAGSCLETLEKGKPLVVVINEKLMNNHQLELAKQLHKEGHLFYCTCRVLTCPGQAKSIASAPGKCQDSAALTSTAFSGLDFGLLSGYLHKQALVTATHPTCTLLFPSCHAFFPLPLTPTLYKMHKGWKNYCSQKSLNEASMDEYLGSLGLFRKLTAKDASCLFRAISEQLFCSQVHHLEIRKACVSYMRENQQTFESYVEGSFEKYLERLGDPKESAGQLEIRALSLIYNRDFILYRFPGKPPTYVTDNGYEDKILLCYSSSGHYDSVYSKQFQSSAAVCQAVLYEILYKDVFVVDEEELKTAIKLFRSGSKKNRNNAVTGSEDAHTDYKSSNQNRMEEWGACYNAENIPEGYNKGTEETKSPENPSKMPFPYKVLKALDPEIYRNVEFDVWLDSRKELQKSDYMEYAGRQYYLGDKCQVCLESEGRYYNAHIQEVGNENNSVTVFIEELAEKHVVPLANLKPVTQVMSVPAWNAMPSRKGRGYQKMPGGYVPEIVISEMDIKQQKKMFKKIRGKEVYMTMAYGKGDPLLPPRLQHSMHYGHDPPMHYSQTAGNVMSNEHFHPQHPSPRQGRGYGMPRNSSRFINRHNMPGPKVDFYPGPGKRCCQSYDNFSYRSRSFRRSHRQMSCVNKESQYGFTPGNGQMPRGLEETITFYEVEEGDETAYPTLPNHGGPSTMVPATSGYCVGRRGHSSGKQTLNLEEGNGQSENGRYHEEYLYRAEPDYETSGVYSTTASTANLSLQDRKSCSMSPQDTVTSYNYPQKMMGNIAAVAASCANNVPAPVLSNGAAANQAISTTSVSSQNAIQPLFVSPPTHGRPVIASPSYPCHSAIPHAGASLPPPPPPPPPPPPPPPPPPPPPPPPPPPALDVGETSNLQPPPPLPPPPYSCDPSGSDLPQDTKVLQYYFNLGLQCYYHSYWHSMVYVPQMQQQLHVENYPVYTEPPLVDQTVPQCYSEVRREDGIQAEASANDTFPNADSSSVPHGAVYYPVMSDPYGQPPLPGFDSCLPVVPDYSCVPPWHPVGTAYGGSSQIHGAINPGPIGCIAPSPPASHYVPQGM
# Procedure, shortened: (§1)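 Labelling with Biotin-Ahx-Ub-VS (0.5 µM final, 1 h) followed a 3 h triplicate treatment of HEK293T lysate (495 µg per sample, Tris/CHAPS/IGEPAL buffer with protease inhibitors) with fragment at 200 µM or vehicle. Labelled DUBs were NeutrAvidin-enriched, digested with LysC and trypsin, and run by diaPASEF LC-MS/MS. The values, average log2 fragment/vehicle ratios by unpaired t-test, come from global-median-normalised Spectronaut label-free quantities. Proteins with ≥2 unique peptides were used.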
# ATXN3 = ATXN3 (UniProt P54252)
# Sequence of ATXN3 (P54252 whole entry): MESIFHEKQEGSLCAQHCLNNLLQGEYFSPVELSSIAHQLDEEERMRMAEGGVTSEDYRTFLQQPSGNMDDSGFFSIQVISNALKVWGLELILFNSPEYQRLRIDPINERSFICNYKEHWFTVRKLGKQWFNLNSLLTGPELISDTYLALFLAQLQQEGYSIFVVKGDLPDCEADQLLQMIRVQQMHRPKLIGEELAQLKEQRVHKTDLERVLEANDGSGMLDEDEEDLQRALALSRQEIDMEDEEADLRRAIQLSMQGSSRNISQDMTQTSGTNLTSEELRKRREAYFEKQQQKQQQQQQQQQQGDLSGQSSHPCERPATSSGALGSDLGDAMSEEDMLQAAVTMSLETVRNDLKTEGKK
# Procedure, shortened: as §1
# BAP1 = molecular target: T2, BAP1 (UniProt Q92560)
# T2 sequence (whole entry): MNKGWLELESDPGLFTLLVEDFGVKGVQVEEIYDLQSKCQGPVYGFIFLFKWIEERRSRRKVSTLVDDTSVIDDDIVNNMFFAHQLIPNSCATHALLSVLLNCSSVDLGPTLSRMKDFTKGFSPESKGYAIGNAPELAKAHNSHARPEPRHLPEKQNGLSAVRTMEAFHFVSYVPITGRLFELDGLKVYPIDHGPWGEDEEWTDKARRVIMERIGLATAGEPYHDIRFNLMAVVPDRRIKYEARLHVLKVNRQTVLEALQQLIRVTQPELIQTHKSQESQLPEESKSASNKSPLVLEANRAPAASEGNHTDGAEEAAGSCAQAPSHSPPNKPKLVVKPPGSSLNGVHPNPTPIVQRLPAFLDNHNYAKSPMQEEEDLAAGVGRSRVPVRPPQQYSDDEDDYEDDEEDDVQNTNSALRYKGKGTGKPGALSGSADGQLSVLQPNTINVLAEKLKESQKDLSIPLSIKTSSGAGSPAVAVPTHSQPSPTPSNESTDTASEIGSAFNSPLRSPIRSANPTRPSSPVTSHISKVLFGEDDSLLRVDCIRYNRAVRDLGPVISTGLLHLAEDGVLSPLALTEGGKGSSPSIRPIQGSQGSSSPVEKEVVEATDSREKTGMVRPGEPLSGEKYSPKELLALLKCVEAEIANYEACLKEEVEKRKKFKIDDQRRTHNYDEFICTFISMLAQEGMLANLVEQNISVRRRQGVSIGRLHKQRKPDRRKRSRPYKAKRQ
# Procedure, shortened: as §1
# EIF3F = EIF3F (UniProt O00303)
# Sequence of EIF3F (O00303 whole entry): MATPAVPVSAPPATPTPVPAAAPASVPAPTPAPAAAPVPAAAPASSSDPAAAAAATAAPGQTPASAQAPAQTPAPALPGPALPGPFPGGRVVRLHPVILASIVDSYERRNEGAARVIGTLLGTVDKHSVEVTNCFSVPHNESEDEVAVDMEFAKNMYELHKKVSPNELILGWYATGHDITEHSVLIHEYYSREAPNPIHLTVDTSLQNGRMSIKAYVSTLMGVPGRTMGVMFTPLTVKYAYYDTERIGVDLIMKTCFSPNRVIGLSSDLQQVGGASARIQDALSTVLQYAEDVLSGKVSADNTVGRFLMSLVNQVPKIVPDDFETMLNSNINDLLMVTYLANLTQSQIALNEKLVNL
# Procedure, shortened: as §1
# EIF3H = EIF3H (UniProt O15372)
# Sequence of EIF3H (O15372 whole entry): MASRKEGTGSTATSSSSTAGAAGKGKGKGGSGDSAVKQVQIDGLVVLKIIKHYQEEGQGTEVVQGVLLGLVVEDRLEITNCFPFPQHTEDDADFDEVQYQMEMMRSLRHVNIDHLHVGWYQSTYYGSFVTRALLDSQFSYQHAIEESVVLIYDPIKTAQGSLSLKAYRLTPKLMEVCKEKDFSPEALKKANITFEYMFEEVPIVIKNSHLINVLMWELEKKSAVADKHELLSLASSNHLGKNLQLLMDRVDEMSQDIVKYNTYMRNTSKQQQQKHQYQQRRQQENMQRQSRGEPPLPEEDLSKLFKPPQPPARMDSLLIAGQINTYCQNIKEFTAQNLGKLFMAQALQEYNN
# Procedure, shortened: as §1
# FAM105A = molecular target: T3, FAM105A (UniProt Q9NUU6)
# T3 sequence (whole entry): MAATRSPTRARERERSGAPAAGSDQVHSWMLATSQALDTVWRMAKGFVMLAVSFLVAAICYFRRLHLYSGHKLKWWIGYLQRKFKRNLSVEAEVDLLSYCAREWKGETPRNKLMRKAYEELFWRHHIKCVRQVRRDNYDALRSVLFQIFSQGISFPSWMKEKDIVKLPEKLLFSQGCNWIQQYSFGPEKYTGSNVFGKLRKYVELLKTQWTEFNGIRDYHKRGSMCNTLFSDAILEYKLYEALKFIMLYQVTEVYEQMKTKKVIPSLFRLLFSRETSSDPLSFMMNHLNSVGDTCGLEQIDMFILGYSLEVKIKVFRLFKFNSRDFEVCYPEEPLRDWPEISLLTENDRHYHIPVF
# Procedure, shortened: as §1
# OTUB1 = OTUB1 (UniProt Q96FW1)
# Sequence of OTUB1 (Q96FW1 whole entry): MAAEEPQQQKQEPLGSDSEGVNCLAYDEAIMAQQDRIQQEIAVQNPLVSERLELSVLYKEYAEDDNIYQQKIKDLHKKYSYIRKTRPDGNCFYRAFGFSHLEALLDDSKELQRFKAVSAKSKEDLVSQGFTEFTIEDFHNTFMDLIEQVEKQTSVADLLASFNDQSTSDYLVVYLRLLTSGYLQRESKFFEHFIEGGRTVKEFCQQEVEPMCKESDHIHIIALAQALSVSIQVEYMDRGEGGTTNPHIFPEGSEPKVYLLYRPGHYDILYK
# Procedure, shortened: as §1
# OTUD4 = molecular target: T4, OTUD4 (UniProt Q01804)
# T4 sequence (whole entry): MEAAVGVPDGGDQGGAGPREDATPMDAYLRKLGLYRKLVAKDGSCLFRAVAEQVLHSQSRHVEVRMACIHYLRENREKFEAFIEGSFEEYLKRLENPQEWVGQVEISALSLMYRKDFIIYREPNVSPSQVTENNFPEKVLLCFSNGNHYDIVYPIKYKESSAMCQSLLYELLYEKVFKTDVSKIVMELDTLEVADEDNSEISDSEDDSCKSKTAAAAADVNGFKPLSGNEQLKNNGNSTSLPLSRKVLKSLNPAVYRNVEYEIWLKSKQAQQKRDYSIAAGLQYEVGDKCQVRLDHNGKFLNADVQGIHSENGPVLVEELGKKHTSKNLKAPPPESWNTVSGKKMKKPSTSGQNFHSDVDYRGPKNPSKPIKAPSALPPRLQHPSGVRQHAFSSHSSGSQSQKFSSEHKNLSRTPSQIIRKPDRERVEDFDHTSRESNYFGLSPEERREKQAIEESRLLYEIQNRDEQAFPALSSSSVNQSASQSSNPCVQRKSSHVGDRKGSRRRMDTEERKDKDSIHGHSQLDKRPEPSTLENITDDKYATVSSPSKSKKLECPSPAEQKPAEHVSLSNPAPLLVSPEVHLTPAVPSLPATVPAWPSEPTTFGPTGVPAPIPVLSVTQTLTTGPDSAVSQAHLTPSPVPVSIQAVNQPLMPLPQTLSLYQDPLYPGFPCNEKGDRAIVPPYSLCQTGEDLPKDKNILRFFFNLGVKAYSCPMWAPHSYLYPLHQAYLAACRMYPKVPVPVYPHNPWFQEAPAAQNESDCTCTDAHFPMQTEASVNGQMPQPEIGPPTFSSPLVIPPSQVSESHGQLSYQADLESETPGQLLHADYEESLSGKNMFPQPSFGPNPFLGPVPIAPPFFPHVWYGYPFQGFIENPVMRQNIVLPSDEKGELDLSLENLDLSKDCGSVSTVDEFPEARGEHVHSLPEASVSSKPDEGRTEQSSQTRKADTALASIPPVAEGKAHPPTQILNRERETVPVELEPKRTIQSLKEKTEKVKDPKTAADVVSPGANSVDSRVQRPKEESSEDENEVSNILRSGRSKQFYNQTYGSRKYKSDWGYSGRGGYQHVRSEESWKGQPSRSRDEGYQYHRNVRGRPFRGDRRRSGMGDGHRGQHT
# Procedure, shortened: as §1
# OTUD5 = molecular target: T5, OTUD5 (UniProt Q96G74)
# T5 sequence (whole entry): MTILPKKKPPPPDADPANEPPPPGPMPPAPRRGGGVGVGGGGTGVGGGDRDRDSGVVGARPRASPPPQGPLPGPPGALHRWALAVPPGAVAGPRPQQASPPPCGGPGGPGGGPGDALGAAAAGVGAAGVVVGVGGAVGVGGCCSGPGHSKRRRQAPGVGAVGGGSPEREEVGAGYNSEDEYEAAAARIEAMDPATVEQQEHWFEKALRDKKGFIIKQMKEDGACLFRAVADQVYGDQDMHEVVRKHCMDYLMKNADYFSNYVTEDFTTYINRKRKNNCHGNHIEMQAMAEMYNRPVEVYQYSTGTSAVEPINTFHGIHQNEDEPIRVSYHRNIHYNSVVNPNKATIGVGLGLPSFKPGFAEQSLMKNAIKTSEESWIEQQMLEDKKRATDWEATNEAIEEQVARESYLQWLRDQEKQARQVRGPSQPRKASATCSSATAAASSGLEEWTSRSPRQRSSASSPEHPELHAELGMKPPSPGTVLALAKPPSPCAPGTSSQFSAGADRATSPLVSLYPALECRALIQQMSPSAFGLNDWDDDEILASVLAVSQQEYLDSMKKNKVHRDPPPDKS
# Procedure, shortened: as §1
smiles,measurement,setting,value
Cc1conc1C1CN(C(=O)CCl)C1,log2 ratio of Biotin-Ahx-Ub-VS probe labelling,ALG13,0.0664
same,log2 ratio of Biotin-Ahx-Ub-VS probe labelling,ATXN3,-0.85
same,log2 ratio of Biotin-Ahx-Ub-VS probe labelling,BAP1,-1.76 (active)
same,log2 ratio of Biotin-Ahx-Ub-VS probe labelling,EIF3F,-0.671
same,log2 ratio of Biotin-Ahx-Ub-VS probe labelling,EIF3H,0.138
same,log2 ratio of Biotin-Ahx-Ub-VS probe labelling,FAM105A,0.111
same,log2 ratio of Biotin-Ahx-Ub-VS probe labelling,OTUB1,-0.109
same,log2 ratio of Biotin-Ahx-Ub-VS probe labelling,OTUD4,-0.837
same,log2 ratio of Biotin-Ahx-Ub-VS probe labelling,OTUD5,-0.861
